Hit rate of the full screen: of about 120,000 compounds, about 5,300 (4.4%) were called active. Roughly 22% stayed inconclusive and do not appear here. The list comes from a sample in which actives are over-represented; it also holds similar structures and randomly drawn compounds. A number with no mark means an inactive call. The call rests on the fitted dose curve; in most records, active means well fitted inhibition curve with a large enough effect; inconclusive means small, poorly fitted or top-dose-only effect; inactive means no such curve, though single readings can be large or run the other way.
Potency means the concentration at half of the fitted maximal effect.

This assay is described as follows: qHTS Primary assay for Inhibitors of Plasmodium falciparum Dd2 growth in vitro. Further: nearly all actives have a fitted effect of over 65% in size. Conditions: P. falciparum Dd2 growth, SYBR Green, 72 h; series mostly up to 28.9 µM; activity, negative = inhibition: at the top concentration. The text has this: Malaria, a parasitic disease spread to humans through the bite of a Plasmodium infected Anopheles mosquito, continues to be a global health burden affecting millions of people, with an estimated 228 million cases and 405,000 deaths in 2018. Concerns about safety and limitations of current antimalarial treatments strongly emphasize the need to develop new therapeutic options. The scarce number of chemotypes and validated drug targets with efficacy against the liver stage, have hindered development of new antimalarials. To address this, a chemoprophylactic drug discovery effort was conducted through a combined phenotypic high-throughput asexual blood stage and liver stage screen, providing a robust foundation to identify liver-stage active lead chemotypes. Compounds were initially screened against Plasmodium falciparum Dd2 strain parasites using a in vitro SYBRGreen-1 based 72 hr proliferation assay to identify novel chemotypes to advance to liver stage assays. NIH/NCATS Early Translation Branch Assay Submitter (PI): Anton Simeonov Ph.D.
Malaria-vivax Assay Protocol: PROTOCOL TABLE (as described by Inglese et al., 2007) SEQUENCE No. (e.g., 1, 2, 3, etc.); […] (e.g., Cells, Incubation, Reagent, etc.); VALUE; DESCRIPTION SEQUENCE, Parameter, Description 1; Reagent; 3 uL complete malaria growth medium, 1536 TC treated Black clear bottom plate 2; Controls; 23 nL positive control artesunate (300 nM final) to column 1; Neutral control DMSO to columns 2-4 3; Compound; 23 nL of compounds in dose response concentration (29 uM to 0.5 nM final) 4; Reagent; 5 uL malaria infected red blood cells (2.5% hematocrit final, 0.3% parasitemia 5; Time; 72 hours at 37C (5% O2, 5% CO2, 90% N2; 95% Rh) 6; Reagent; 2 uL lysis buffer/SYBRGreen-1, 25 sec shake immediately following dispense 7; Time; ~16 hours at 37C (5% O2, 5% CO2, 90% N2; 95% Rh) 8; Detector; EnVision (PerkinElmer) bottom read at 485/14nm excitation and 535/25 nm emission NOTES (numbers refer to sequence above): 1; Complete Malaria Growth Media: 1X RPMI-1640 w/L-glutamine, 5.5g/L Albumax II, 367 uM Hypoxanthine, 25 mM HEPES, 0.25% Sodium Bicarbonate, 35 uM Gentamicin sulfate 2; Controls were added using the Kalypsis Pintool (Wako USA) equipped with 1536 pinhead 3; Compounds were added in a 7-point, titration with a high final concentration of 29 uM by Pintool from seven inter-plate titrations of library plates and two DMSO control plates at the beginning and end (see Yasgar et al., 2008). 4; Red blood cells infected with Plasmodium falciparum Dd2 parasites were used. 6; Lysis buffer: 20 mM Tris-HCl, 10 mM EDTA, 0.16% Saponin, 1.6% Triton-X, 10X SYBR Green. REFERENCE: Inglese J, Shamu CE, Guy RK. 2007. Reporting data from high-throughput screening of small-molecule libraries. Nat Chem Biol. doi:10.1038/nchembio0807-438 Yasgar A, Shinn P, Jadhav A, Auld D, Michael S, Zheng W, Austin CP, Inglese J, Simeonov A. 2008. Compound Management for Quantitative High-Throughput Screening. J Lab Autom 13:79-89. doi:10.1016/j.jala.2007.12.004
As to `CCN1C(=O)CCN(C(=O)c2cnn(C)c2)CC12CCOCC2`, the “activity, negative = inhibition” value was 8.57%.

Consider `CCc1ccc(CNC(=O)C2CCN(c3nnc(C)c4c(C)n(-c5ccc(C)cc5)nc34)CC2)cc1`, for which the Potency is 10 µM (active).

With `CCCCNC(=O)C1CCCN(c2nnc(C)c3c(C)n(-c4ccc(Cl)cc4)nc23)C1` (centres undefined), the “activity, negative = inhibition” value is -16%.

With `Cc1nnc(N2CCCC(C(=O)NCCN(C)C)C2)c2nn(-c3ccccc3)c(C)c12` (centres undefined), the “activity, negative = inhibition” value is -14.9%.

Regarding `COc1cccc(-c2nc(N3CCOCC3)cc3c2CN(CC2CC2)C3=O)c1`, the Potency is 11.2 µM (active).

In the case of `CN1Cc2c(cc(N3CCOCC3)nc2-c2cccc(F)c2)C1=O`, the “outcome” value was “inactive [at 44.1 µM]”.

In the case of `O=C1c2cc(N3CCOCC3)nc(-c3cccnc3)c2CN1C1COC1`, the “activity, negative = inhibition” value is 2.02% [at 44.1 µM].

Regarding `O=C1CCC(C(=O)NCc2ccc(-c3cnc4c(Oc5ccccc5)nccn34)cc2)N1` (centres undefined), the “activity, negative = inhibition” value is -8.65% [at 44.1 µM].

Take `COc1ccc(C2Cn3nnc(-c4nc(-c5ccc(OC(C)C)cc5)no4)c3CO2)cc1` (centres undefined): the result was inactive.

For `Cc1ccc(C)c(N2CCN(CCCNC(=O)Nc3ccc(Cl)cc3)CC2)c1`, the Potency is 10 µM (active).

Take `CCOC(=O)c1c(C)[nH]c(CCC(=O)NCCCN2CCN(c3cccc(Cl)c3)CC2)c1C`: the outcome was inactive.

`Cc1ccc(C)c(N2CCN(C(=O)Cc3c(C(=O)O)c(C)cn3C)CC2)c1`: the “activity, negative = inhibition” value is 4.31%.

For the compound `CCOC(=O)c1c(C)[nH]c(CCC(=O)NCCCN2CCN(c3cc(C)ccc3C)CC2)c1C`, the Potency was 10 µM (active).

Take `CC1=C(c2ccc(Cl)cc2)S(=O)(=O)N=C1N1CCN(c2cc(C)ccc2C)CC1`: the compound was classed as inactive.

As for `CCOC(=O)c1c(C)[nH]c(CCC(=O)Nc2ccc(OC)c(OC)c2)c1C`, the “activity, negative = inhibition” value was -10.2%.

Take `CCN1CCCC1CNC(=O)CCC1CCN(Cc2ccc(Cl)o2)CC1` (centres undefined): the “activity, negative = inhibition” value was -22.2%.

As to `O=C(Cn1ccn2nc(-c3ccc(F)cc3)c(CO)c2c1=O)NCCC1=CCCCC1`, the “activity, negative = inhibition” value is 5.48%.

In the case of `COc1cccc(CNC(=O)Cn2c(C)cc3nc4n(c(=O)c32)CCCC4)c1`, the “activity, negative = inhibition” value was 199%.

Regarding `O=C1CSC2(CCN(S(=O)(=O)c3ccc(F)cc3)CC2)N1Cc1ccco1`, the compound was classed as inactive.

For `CC(C)CCN1CCC(N2CCN(C(=O)C3CCC3)CC2)C1=O` (centres undefined), the “activity, negative = inhibition” value is -6.67%.

Consider `COc1cccc(CN2CCc3nc(SCC(=O)Nc4ccccc4)[nH]c(=O)c3C2)c1`, for which the “activity, negative = inhibition” value is 30.2%.

`COc1cccc(CN2CCc3c(cc(C(=O)NCCN4CCCCC4)n3C)C2)c1`: the Potency was 3.98 µM (active).

As for `CNC(=O)[C@@H]1CN(Cc2cccc(OC)c2)C[C@H]1CO`, the “activity, negative = inhibition” value was -8.46%.

In the case of `CCc1ccc(C(=O)N2CCC(c3n[nH]c(=O)n3Cc3ccc(OC)cc3)CC2)cc1`, the “activity, negative = inhibition” value is -0.555%.

In the case of `O=Cc1cccc(N2CCN(C(=O)N3CCCC3)CC2=O)c1`, the “activity, negative = inhibition” value was -15.5%.

Turning to `CC(C)N1CC[C@@H]2[C@H]1C(=O)NC[C@H](CCC(=O)NCc1ccccc1)N2C`, the “outcome” value was “inactive [at 44.1 µM]”.

As for `CCC(CC)C(=O)NC[C@H]1O[C@H](Cc2cc(-c3ccc(F)cc3)on2)CC[C@@H]1O`, the “outcome” value was “inactive [at 44.1 µM]”.

With `COCc1cc(C[C@@H]2CC[C@H](O)[C@@H](CN(C)C)O2)no1`, the “activity, negative = inhibition” value was -8.69% [at 44.1 µM].

Take `COCc1cc(C[C@@H]2CC[C@H](O)[C@@H](CN(CC3CCCCC3)CC3CCCCC3)O2)no1`: the Potency was 3.16 µM (active).

Regarding `O=C(CN1C(=O)COc2ccc(C(=O)COc3ccc(Cl)cc3F)cc21)NCCc1ccccc1`, the “activity, negative = inhibition” value was -23.5%.

With `Cc1ccc(C)c(C(=O)NC2CCN(c3cnn(CC4CC4)c(=O)c3)CC2)c1`, the compound was classed as inactive.

Turning to `C[C@]1(O)CCN(C(=O)c2ccc(N3CC(=O)NC3=O)cc2)C[C@@H]1O`, the “activity, negative = inhibition” value is -0.0782%.

With `Cc1noc([C@@H]2CN(S(=O)(=O)c3ccc4c(c3)CCC4)C[C@H]2C(N)=O)n1`, the “activity, negative = inhibition” value is 4.51%.

Regarding `COc1ccc(N2CCN(C(=O)c3c(C)oc4nc(C)nc(N5CCCC5)c34)CC2)cc1`, the “activity, negative = inhibition” value is 11.3%.

As to `Cc1nc(N2CCOCC2)c2c(C(=O)NCc3cccc(Cl)c3)c(C)oc2n1`, the “activity, negative = inhibition” value was 29.7%.

Regarding `CCOC(=O)c1c(C)oc2nc(C)nc(N(CC(C)C)CC(C)C)c12`, the Potency is 10 µM (active).

For the compound `CCOC(=O)c1c(C)oc2nc(C)nc(N3CCN(c4ccc(OC)cc4)CC3)c12`, the Potency was 10 µM (active).

Take `CN(CCc1noc(C2CN(C(=O)c3cc(F)ccc3F)C2)n1)C(=O)C1CC1`: the “activity, negative = inhibition” value was 3.18%.

Consider `Cc1nc(N(C)C)ncc1C(=O)N[C@@H]1CCOC[C@H]1Oc1ccccn1`, for which the “activity, negative = inhibition” value is -2.13%.

In the case of `COc1ccc(O[C@H]2COCCN(S(=O)(=O)c3c(C)noc3C)C2)cc1`, the “activity, negative = inhibition” value was -24.8% [at 44.1 µM].

Consider `O=C(c1ccccn1)N1C[C@@H]2OCC(=O)N(CC3CC3)[C@@H]2C1`, for which the “activity, negative = inhibition” value is 0.941% [at 44.1 µM].

For `CCN(CCCNC(=O)c1cc2c(=O)n(CC)c3ccccc3c2s1)Cc1ccccc1`, the Potency was 4.47 µM (active).

In the case of `CCc1ccc(CNC(=O)c2cc3c(=O)n(CC)c4ccccc4c3s2)cc1`, the “activity, negative = inhibition” value is -2.37%.

Regarding `CCn1c(=O)c2cc(C(=O)NCCc3ccc(Cl)cc3)sc2c2ccccc21`, the “activity, negative = inhibition” value is 5.17%.

Regarding `CN(Cc1ccc2c(c1)OCO2)C(=O)C1(C)CCOCC1`, the “activity, negative = inhibition” value was -15.2% [at 44.1 µM].

For the compound `COCCNC(=O)CC[C@]12CC[C@](C)(O)C[C@H]1C(C)(C)C[C@@H]2NC(=O)c1ccc(C(F)(F)F)cc1`, the outcome was inactive.

For `Cc1noc(C)c1C(=O)N1CCCC(CCc2ccc(F)cc2F)C1` (centres undefined), the “activity, negative = inhibition” value is -8.48%.

Turning to `Cc1cc(F)ccc1NC(=O)CCC1CCCN(C(=O)c2ccc(Cl)s2)C1` (centres undefined), the compound was classed as inactive.

`Cc1c[nH]c(CN2CCCC(CCc3ccc(F)cc3F)C2)c(C)c1=O` (centres undefined): the Potency was 10 µM (active).

Source of the values: PubChem BioAssay AID1347417 (National Center for Advancing Translational Sciences (NCATS), 2020).
